Reference: PubChem BioAssay (EPA / NIEHS)
Where “and” joins values, the source holds several entries; their conditions need not be identical. Equal values may be shown once. Some compounds were tested as several samples or in several runs, with calls that do not always agree. Calls of active or inactive are those of the source. How the source made its calls: active means hit-call score of the fitted dose curve at least 0.9, where 1 is the maximum; inactive means score below 0.9.

Tests used:
[1] = read-out: Cytochrome P450 (CYP1A1), CYP1A1 (gene 1543); experiment: LTEA_HepaRG_CYP1A1: Life Technologies and Expression Analysis (LTEA) Assay for Cytochrome P450 (CYP1A1) using HepaRG (AID 2283454); details: mRNA level, 48 h; actives raise or lower the signal
In short: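 Differentiated human HepaRG cells, after 48 h plating, exposed in duplicate for 48 h in serum-free induction medium to 8 half-log concentrations up to 100 uM in 0.5% DMSO. CYP1A1 mRNA by qRT-PCR, normalized to ACTB/GAPDH/POLR2A; bidirectional fit versus DMSO.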

[2] = read-out: CFLAR gene, CFLAR (gene 8837); experiment: LTEA_HepaRG_CFLAR: Life Technologies and Expression Analysis (LTEA) Assay for CFLAR gene using HepaRG (AID 2283455); details: mRNA level, 48 h; actives raise or lower the signal
In short: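 HepaRG cells were plated for 48 h, switched to serum-free induction medium, then exposed in duplicate for 48 h to 8 concentrations (top 100 uM, half-log steps, 0.5% DMSO). CFLAR mRNA was measured by qRT-PCR, normalized to ACTB, GAPDH and POLR2A.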

[3] = read-out: Forkhead box O1 (FOXO1), FOXO1 (gene 2308); experiment: LTEA_HepaRG_FOXO1: Life Technologies and Expression Analysis (LTEA) Assay for Forkhead box O1 (FOXO1) using HepaRG (AID 2283456); details: mRNA level, 48 h; actives raise or lower the signal
In short: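 Differentiated human HepaRG cells in serum-free induction medium were exposed in duplicate for 48 h to eight half-log concentrations (top 100 uM, 0.5% DMSO). FOXO1 mRNA was measured by TaqMan qRT-PCR, normalised to ACTB, GAPDH and POLR2A, and fitted bidirectionally against DMSO.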

[4] = read-out: growth arrest and DNA damage 45 (GADD45A), GADD45A (gene 1647); experiment: LTEA_HepaRG_GADD45A: Life Technologies and Expression Analysis (LTEA) Assay for growth arrest and DNA damage 45 (GADD45A) using HepaRG (AID 2283458); details: mRNA level, 48 h; actives raise or lower the signal
In short: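 Human HepaRG liver cells are treated in duplicate for 48 h with chemicals in 0.5% DMSO, highest concentration 100 uM. Expression is read by qRT-PCR and analyzed in both directions against vehicle.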

[5] = read-out: ABC Transporter (ABCB1), ABCB1 (gene 5243); experiment: LTEA_HepaRG_ABCB1: Life Technologies and Expression Analysis (LTEA) Assay for ABC Transporter (ABCB1) using HepaRG (AID 2283460); details: mRNA level, 48 h; actives raise or lower the signal
In short: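 Differentiated human HepaRG cells, plated 48 h then switched to serum-free induction medium, were exposed in duplicate to eight half-log concentrations up to 100 uM in 0.5% DMSO for 48 h. ABCB1 mRNA was measured by TaqMan qRT-PCR, normalized to ACTB/GAPDH/POLR2A.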

[6] = read-out: growth arrest and DNA damage 45 (GADD45B), GADD45B (gene 4616); experiment: LTEA_HepaRG_GADD45B: Life Technologies and Expression Analysis (LTEA) Assay for growth arrest and DNA damage 45 (GADD45B) using HepaRG (AID 2283461); details: mRNA level, 48 h; actives raise or lower the signal
In short: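 Differentiated human HepaRG cells in serum-free induction medium exposed 48 h in duplicate to eight concentrations, top 100 uM, half-log steps, 0.5% DMSO. GADD45B mRNA by TaqMan qRT-PCR, normalized to ACTB, GAPDH, POLR2A; bidirectional fit versus DMSO.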

[7] = read-out: ABC Transporter (ABCC3), ABCC3 (gene 8714); experiment: LTEA_HepaRG_ABCC3: Life Technologies and Expression Analysis (LTEA) Assay for ABC Transporter (ABCC3) using HepaRG (AID 2283462); details: mRNA level, 48 h; actives raise or lower the signal
In short: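 Differentiated human HepaRG cells exposed 48 h in serum-free induction medium, 0.5% DMSO vehicle, 8-point half-log series to 100 uM in duplicate. ABCC3 mRNA by qRT-PCR, normalised to ACTB, GAPDH, POLR2A; bidirectional fit vs DMSO.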

[8] = read-out: ABC Transporter (ABCB11), ABCB11 (gene 8647); experiment: LTEA_HepaRG_ABCB11: Life Technologies and Expression Analysis (LTEA) Assay for ABC Transporter (ABCB11) using HepaRG (AID 2283463); details: mRNA level, 48 h; actives raise or lower the signal
In short: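 Differentiated human HepaRG cells were exposed for 48 h in serum-free induction medium to eight half-log concentrations up to 100 uM in 0.5% DMSO. ABCB11 mRNA was quantified by qRT-PCR, normalized to ACTB, GAPDH and POLR2A, and fitted bidirectionally versus DMSO.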

[9] = read-out: ABC Transporter (ABCC2), ABCC2 (gene 1244); experiment: LTEA_HepaRG_ABCC2: Life Technologies and Expression Analysis (LTEA) Assay for ABC Transporter (ABCC2) using HepaRG (AID 2283464); details: mRNA level, 48 h; actives raise or lower the signal
In short: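 Differentiated HepaRG cells in serum-free induction medium exposed 48 h to eight half-log concentrations up to 100 uM, 0.5% DMSO, in duplicate. ABCC2 mRNA measured by qRT-PCR (TaqMan, Fluidigm), normalized to ACTB, GAPDH and POLR2A. Fitted in both directions against DMSO.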

[10] = read-out: Broad substrate specificity ATP-binding cassette transporter ABCG2 (Homo sapiens) (UniProt Q9UNQ0); experiment: LTEA_HepaRG_ABCG2: Life Technologies and Expression Analysis (LTEA) Assay for ABC Transporter (ABCG2) using HepaRG (AID 2283465); details: mRNA level, 48 h; actives raise or lower the signal
In short: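 Differentiated HepaRG cells in serum-free induction medium were exposed for 48 h, in duplicate, to eight half-log concentrations up to 100 uM in 0.5% DMSO. ABCG2 mRNA was measured by TaqMan qRT-PCR, normalized to ACTB, GAPDH and POLR2A, and fitted bidirectionally versus DMSO.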

[11] = read-out: Peroxisomal acyl-coenzyme A oxidase 1 (ACOX1) gene, ACOX1 (gene 51); experiment: LTEA_HepaRG_ACOX1: Life Technologies and Expression Analysis (LTEA) Assay for Peroxisomal acyl-coenzyme A oxidase 1 (ACOX1) gene using HepaRG (AID 2283467); details: mRNA level, 48 h; actives raise or lower the signal
In short: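 Differentiated human HepaRG cells were exposed in duplicate for 48 h in serum-free induction medium to eight half-log concentrations up to 100 uM in 0.5% DMSO. ACOX1 mRNA was then quantified by TaqMan qRT-PCR, normalized to ACTB, GAPDH and POLR2A.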

[12] = read-out: Alkaline Phosphatase, Placental (ALPP) gene, ALPP (gene 250); experiment: LTEA_HepaRG_ALPP: Life Technologies and Expression Analysis (LTEA) Assay for Alkaline Phosphatase, Placental (ALPP) gene using HepaRG (AID 2283468); details: mRNA level, 48 h; actives raise or lower the signal
In short: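 HepaRG cells plated 48 h, then exposed in duplicate for 48 h in serum-free induction medium to 8-point half-log series from 100 uM in 0.5% DMSO. ALPP mRNA by TaqMan qRT-PCR, normalized to ACTB/GAPDH/POLR2A; bidirectional fit versus DMSO.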

[13] = read-out: Bcl-2 (BAD) gene, BAD (gene 572); experiment: LTEA_HepaRG_BAD: Life Technologies and Expression Analysis (LTEA) Assay for Bcl-2 (BAD) gene using HepaRG (AID 2283469); details: mRNA level, 48 h; actives raise or lower the signal
In short: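 Differentiated human HepaRG cells in serum-free induction medium were exposed in duplicate for 48 h to eight concentrations (top 100 uM, half-log steps, 0.5% DMSO). BAD mRNA was quantified by qRT-PCR normalised to ACTB, GAPDH and POLR2A, with bidirectional fitting versus DMSO.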

[14] = read-out: Bcl-2 (BAX) gene, BAX (gene 581); experiment: LTEA_HepaRG_BAX: Life Technologies and Expression Analysis (LTEA) Assay for Bcl-2 (BAX) gene using HepaRG (AID 2283470); details: mRNA level, 48 h; actives raise or lower the signal
In short: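 Concentration-response endpoint fitted in both directions relative to 0.5% DMSO vehicle. Human HepaRG cultures receive test chemicals for 48 h at up to 100 uM; BAX mRNA is quantified by qRT-PCR against housekeeping genes.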

[15] = read-out: adenosine kinase (ADK) gene, ADK (gene 132); experiment: LTEA_HepaRG_ADK: Life Technologies and Expression Analysis (LTEA) Assay for adenosine kinase (ADK) gene using HepaRG (AID 2283471); details: mRNA level, 48 h; actives raise or lower the signal
In short: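 ADK expression quantified by qRT-PCR, normalised to three housekeeping genes, after 48 h exposure of HepaRG cells to eight concentrations (top 100 uM, half-log steps, duplicate, 0.5% DMSO). Up- or down-regulation fitted relative to vehicle.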

[16] = read-out: Alpha-fetoprotein (AFP) gene, AFP (gene 174); experiment: LTEA_HepaRG_AFP: Life Technologies and Expression Analysis (LTEA) Assay for Alpha-fetoprotein (AFP) gene using HepaRG (AID 2283472); details: mRNA level, 48 h; actives raise or lower the signal
In short: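 After a 48 h plating period, cells are moved to serum-free induction medium and dosed in duplicate (100 uM maximum, half-log dilutions, 0.5% DMSO) for another 48 h. Total RNA goes to TaqMan qRT-PCR; AFP signal is housekeeping-normalized.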

BCL2L11 (gene 10018) = experiment: LTEA_HepaRG_BCL2L11: Life Technologies and Expression Analysis (LTEA) Assay for Bcl-2 (BCL2L11) gene using HepaRG (AID 2283473); details: mRNA level, 48 h; actives raise or lower the signal
In short: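 Differentiated human HepaRG cells were exposed 48 h in serum-free induction medium to eight half-log concentrations up to 100 uM in 0.5% DMSO, in duplicate. BCL2L11 mRNA was quantified by TaqMan qRT-PCR, normalized to ACTB, GAPDH and POLR2A; induction or repression fitted versus DMSO.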

[17] = read-out: ATP-citrate lyase (ACLY), ACLY (gene 47); experiment: LTEA_HepaRG_ACLY: Life Technologies and Expression Analysis (LTEA) Assay for ATP-citrate lyase (ACLY) using HepaRG (AID 2283466); details: mRNA level, 48 h; actives raise or lower the signal
In short: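 Differentiated human HepaRG cells in serum-free induction medium exposed 48 h, in duplicate, to eight half-log concentrations from 100 uM top in 0.5% DMSO; ACLY mRNA measured by qRT-PCR, normalized to ACTB, GAPDH, POLR2A, fitted bidirectionally versus DMSO.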

[18] = CEETOX_H295R_TESTO: CeeTox H295R High-throughput Steroidogenesis Assay for Testosterone (TESTO) (AID 2283457); details: actives raise or lower the signal
In short: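 H295R adrenal cells, passage ≤10, exposed to chemicals for 48 h. Testosterone in medium measured by MTBE extraction and HPLC-MS/MS against a 7-point standard curve. Bidirectional fit versus DMSO; MTT viability checked in the same wells.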

Measured: AC50

Broad substrate specificity ATP-binding cassette transporter ABCG2 (Homo sapiens), sequence (Q9UNQ0 whole entry, looked up): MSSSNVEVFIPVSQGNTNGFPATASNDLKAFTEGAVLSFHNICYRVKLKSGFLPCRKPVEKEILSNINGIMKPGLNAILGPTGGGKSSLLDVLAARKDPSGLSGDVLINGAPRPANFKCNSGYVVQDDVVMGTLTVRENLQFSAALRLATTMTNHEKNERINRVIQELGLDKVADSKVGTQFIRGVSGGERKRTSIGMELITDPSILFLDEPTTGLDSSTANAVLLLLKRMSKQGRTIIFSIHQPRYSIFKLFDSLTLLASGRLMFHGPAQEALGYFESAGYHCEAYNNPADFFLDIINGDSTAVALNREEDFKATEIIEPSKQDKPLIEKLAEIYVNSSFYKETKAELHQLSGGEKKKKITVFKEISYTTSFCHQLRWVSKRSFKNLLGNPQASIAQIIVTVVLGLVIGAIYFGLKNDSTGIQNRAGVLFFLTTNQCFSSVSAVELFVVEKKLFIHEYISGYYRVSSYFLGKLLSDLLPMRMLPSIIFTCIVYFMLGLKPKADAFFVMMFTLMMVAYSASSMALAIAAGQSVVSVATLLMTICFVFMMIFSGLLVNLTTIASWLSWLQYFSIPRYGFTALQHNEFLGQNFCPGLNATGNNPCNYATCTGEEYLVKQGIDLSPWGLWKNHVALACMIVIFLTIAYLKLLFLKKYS

CC(Oc1ccc(Cl)cc1Cl)C(=O)O (configuration not stated)
active: [1] 50 µM
not listed: [17] | [18]
inactive: all other assays above

CCNc1nc(Cl)nc(NCC)n1
active: [1] 21.4 µM
not listed: [17] | [18]
inactive: all other assays above

CO/C=C(/C(=O)OC)c1ccccc1Oc1cc(Oc2ccccc2C#N)ncn1
active: [1] 27 µM and 25.2 µM and 19 µM | [2] 30.5 µM | [4] 87.3 µM and 74.6 µM and 95.4 µM | [5] 23.5 µM | [6] 94.1 µM and 82.7 µM and 84.7 µM | [7] 22.1 µM and 26.1 µM | [8] 45.4 µM and 63 µM and 40.5 µM | [9] 86.9 µM and 83.9 µM | [10] 32 µM and 25.5 µM and 12.6 µM | [11] 50 µM and 63.3 µM | [12] 41.4 µM and 50 µM and 34 µM | [14] 77.2 µM and 69 µM and 72.1 µM | [16] 37.9 µM and 69.5 µM and 25.5 µM | BCL2L11 (gene 10018) 84.5 µM and 73.8 µM and 84.6 µM
inactive: [2] | [5] | [7] | [9] | [17] | [13] | [15]

CCCC1COC(Cn2cncn2)(c2ccc(Cl)cc2Cl)O1 (configuration not stated)
active: [1] 40 µM | [2] 77.7 µM | [4] 67.2 µM | [7] 12.2 µM | [8] 36.9 µM | [9] 68.5 µM | [10] 22.2 µM | [17] 11.9 µM | [11] 25.9 µM | [12] 25.6 µM | [14] 81 µM | [16] 24 µM
inactive: [18] | [5] | [6] | [13] | [15] | BCL2L11 (gene 10018)

O=C(O)COc1nc(Cl)c(Cl)cc1Cl
active: [1] 51 µM | [8] 23.2 µM
not listed: [17] | [18]
inactive: all other assays above

COP(=S)(OC)Oc1nc(Cl)c(Cl)cc1Cl
active: [1] 80.5 µM | [8] 86.7 µM
not listed: [17] | [18]
inactive: all other assays above
